High-throughput results from PubChem BioAssay.
Sampled rows, rich in hits. Any-hit rate of the full collection: about 0.32%.
Menin-MLL TR inh – qHTS Assay for Inhibitors Targeting the Menin-MLL Interaction in MLL Related Leukemias: Competition With Texas Red Labeled MLL-derived Mutant Peptide; 270,000 tested, 0.23% active; Menin + Texas Red MLL mutant peptide, fluorescence polarization; Potency, µM (doses to about 61.6 µM), for inactives: at the top dose FP activity change, negative = inhibition, most hits filed as inhibitors; active means well fitted inhibition curve with a large enough effect in the polarisation, with a control signal flat, not every such curve was filed as active; inconclusive means small, poorly fitted or top-dose-only effect, or effect the other way, or a change in a side signal; inactive means no such curve, though single readings can be large or run the other way; the % refers to the polarisation; further: potency means the concentration at half of the fitted maximal effect; % of control where 0% means no effect
TRPV1 PAM – HTS Assay for Compounds that Act as Potentiators of the Vanilloid Receptor 1; Transient receptor potential cation channel subfamily V member 1 (Homo sapiens), Q8NER1; TRPV1-expressing cells, Fluo-8 calcium influx, capsaicin EC20 potentiation; potentiation, % at 8.33 µM; 320,000 tested, 0.02% active; in the data active means potentiation above about 80%; inconclusive means between about 30% and that limit; further: 0% is about no effect
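Fluo-8 calcium influx in TRPV1-expressing cells, kinetic read (ex 480/em 520 nm). Compound added and read 3 min for agonist activity, followed by capsaicin at EC20 final and 2 min further read for enhancement.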
Menin MLL FP FL – qHTS Assay for Inhibitors Targeting the Menin-MLL Interaction in MLL Related Leukemias: Competition With Fluorescein Labeled MLL-derived Peptide; Fluorescence polarization, fluorescein-MLL peptide displacement from menin; 290,000 tested, under 10 active; FP activity change, % at 61.4 µM; active means well fitted curve in the direction sought with a large enough effect in the polarisation, not every such curve was filed as active; inconclusive means small, poorly fitted or top-dose-only effect, or effect the other way, or a change in a side signal; inactive means no such curve, though single readings can be large or run the other way; the % refers to the polarisation; further: % of control where 0% means no effect
CXXC DNA block – qHTS Fluorescence Polarization Assay for Inhibitors of MLL CXXC domain - DNA interaction; MLL-CXXC / FITC-HOXA9 DNA fluorescence polarization; Potency, µM (doses to about 115 µM), for the others: top-dose activity change, negative = inhibition, most hits filed as inhibitors; 290,000 tested, 0.037% active; AID 2662, 2010; active means well fitted inhibition curve with a large enough effect in the polarisation, with a control signal flat, not every such curve was filed as active; inconclusive means small, poorly fitted or top-dose-only effect, or effect the other way, or a change in a side signal; inactive means no such curve, though single readings can be large or run the other way; the % refers to the polarisation; further: potency means the concentration at half of the fitted maximal effect
Target sequence (Q03164 whole entry, looked up, the tested form may be a part): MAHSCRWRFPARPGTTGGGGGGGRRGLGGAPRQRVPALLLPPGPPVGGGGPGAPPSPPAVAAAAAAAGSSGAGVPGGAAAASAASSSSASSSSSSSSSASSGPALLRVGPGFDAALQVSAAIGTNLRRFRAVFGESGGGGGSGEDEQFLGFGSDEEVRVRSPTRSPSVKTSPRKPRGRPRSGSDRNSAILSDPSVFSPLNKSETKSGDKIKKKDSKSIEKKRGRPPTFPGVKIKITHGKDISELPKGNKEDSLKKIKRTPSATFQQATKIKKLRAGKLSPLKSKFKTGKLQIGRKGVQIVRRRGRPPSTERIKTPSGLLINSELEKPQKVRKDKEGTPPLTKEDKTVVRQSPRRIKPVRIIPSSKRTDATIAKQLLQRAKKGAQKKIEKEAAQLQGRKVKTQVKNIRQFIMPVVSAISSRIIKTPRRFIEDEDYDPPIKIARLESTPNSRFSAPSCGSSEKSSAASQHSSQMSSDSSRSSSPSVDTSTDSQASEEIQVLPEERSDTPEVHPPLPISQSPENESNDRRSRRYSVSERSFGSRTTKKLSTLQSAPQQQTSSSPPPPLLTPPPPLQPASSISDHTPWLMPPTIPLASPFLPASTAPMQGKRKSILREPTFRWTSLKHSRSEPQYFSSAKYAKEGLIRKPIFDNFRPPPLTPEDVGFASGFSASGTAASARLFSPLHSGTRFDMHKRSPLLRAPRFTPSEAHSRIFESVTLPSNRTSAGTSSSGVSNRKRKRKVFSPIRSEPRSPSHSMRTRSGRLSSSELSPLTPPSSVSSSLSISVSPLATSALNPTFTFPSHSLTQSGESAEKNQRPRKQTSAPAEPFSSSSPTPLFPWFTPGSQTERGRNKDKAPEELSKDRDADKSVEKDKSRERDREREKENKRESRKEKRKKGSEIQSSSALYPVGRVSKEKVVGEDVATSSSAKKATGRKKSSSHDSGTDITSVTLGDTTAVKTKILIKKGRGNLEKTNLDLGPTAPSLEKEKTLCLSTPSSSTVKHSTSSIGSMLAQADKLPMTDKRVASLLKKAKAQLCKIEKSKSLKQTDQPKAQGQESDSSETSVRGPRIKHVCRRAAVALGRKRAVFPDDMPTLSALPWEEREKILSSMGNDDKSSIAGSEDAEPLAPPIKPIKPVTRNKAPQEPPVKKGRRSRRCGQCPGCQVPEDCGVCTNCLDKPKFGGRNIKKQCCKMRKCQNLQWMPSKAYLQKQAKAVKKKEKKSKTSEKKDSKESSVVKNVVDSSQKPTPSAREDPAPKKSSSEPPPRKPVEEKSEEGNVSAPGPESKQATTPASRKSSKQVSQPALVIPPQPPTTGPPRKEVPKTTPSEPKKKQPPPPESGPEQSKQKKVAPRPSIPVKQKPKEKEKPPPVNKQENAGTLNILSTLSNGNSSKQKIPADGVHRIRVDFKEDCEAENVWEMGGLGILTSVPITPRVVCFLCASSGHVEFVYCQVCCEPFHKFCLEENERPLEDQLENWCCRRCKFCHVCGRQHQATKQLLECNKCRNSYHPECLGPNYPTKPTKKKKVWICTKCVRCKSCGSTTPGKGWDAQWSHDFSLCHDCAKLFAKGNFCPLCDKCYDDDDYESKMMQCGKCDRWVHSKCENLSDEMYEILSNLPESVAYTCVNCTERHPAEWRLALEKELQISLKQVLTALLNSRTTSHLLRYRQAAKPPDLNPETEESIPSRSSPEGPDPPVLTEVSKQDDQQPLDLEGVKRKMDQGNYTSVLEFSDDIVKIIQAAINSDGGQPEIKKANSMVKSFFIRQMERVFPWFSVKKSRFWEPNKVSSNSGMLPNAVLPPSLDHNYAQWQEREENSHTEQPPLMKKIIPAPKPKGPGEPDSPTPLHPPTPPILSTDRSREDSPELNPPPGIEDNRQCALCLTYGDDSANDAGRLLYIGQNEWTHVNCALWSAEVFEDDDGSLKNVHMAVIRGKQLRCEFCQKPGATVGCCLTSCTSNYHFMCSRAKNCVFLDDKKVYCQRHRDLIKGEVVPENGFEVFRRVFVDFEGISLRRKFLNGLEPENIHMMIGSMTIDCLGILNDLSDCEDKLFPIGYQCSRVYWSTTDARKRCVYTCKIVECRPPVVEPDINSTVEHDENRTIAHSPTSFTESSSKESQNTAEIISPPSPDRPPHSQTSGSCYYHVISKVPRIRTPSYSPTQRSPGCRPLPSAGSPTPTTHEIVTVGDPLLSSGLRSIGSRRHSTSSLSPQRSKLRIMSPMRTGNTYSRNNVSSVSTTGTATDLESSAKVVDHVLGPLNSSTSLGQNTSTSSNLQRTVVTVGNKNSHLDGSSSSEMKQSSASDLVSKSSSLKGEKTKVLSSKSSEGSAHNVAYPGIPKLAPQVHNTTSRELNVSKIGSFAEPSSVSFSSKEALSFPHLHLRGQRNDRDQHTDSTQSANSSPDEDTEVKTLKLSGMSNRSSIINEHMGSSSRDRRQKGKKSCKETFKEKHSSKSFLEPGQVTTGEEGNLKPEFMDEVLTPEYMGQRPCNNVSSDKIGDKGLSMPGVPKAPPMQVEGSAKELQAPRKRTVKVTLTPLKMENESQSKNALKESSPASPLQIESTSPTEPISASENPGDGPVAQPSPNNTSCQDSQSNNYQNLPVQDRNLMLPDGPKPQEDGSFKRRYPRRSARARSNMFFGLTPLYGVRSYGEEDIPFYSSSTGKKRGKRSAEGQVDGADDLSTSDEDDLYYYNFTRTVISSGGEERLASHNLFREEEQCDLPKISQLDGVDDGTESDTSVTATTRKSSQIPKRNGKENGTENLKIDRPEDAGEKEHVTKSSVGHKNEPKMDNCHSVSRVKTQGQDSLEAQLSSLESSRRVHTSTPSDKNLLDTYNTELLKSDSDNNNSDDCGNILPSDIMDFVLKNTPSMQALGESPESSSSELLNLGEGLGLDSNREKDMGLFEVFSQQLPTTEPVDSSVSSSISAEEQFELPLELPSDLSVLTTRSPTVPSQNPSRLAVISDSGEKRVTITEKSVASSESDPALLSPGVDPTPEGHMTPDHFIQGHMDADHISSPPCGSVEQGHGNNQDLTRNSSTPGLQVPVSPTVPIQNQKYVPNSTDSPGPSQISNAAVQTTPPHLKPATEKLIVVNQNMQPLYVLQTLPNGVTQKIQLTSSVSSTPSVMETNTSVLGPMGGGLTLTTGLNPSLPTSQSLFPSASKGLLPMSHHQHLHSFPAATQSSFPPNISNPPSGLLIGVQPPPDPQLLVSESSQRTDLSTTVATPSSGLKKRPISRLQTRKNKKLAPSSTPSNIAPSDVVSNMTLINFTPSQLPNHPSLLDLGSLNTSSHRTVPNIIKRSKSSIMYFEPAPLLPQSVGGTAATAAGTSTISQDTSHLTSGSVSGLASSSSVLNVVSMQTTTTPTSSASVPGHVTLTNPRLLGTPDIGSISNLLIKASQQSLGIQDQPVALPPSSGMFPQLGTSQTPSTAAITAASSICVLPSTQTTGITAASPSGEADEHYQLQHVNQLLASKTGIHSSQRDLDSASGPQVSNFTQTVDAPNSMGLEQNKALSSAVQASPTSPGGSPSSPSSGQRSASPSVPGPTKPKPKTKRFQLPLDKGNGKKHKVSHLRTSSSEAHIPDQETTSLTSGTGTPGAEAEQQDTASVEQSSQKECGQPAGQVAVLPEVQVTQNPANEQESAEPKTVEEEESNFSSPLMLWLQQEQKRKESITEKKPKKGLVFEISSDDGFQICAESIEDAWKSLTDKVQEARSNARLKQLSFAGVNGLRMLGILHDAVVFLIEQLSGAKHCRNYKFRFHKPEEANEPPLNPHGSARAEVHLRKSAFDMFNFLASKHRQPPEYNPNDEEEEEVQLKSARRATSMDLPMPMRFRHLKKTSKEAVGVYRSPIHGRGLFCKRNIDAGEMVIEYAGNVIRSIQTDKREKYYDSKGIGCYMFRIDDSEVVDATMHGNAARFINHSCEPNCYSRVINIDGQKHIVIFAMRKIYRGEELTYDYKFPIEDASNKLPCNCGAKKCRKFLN
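Fluorescence polarization: 7 uM MLL-CXXC (stock) preincubated 5 min with compounds, then 50 nM fluorescein-HOX-A9 DNA (stock) added; 30 min ambient. Buffer 50 mM Tris-HCl pH 7.5, 50 mM NaCl, 1 mM DTT, 0.05% BSA.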
TRPV1 agonist – HTS Assay for Compounds that Act as Agonists of the Vanilloid Receptor 1; 320,000 tested, 0.19% active; Transient receptor potential cation channel subfamily V member 1 (Homo sapiens), Q8NER1; AID 540275, 2011; activation, % at 8.33 µM; TRPV1-expressing cells, Fluo-8 calcium influx, agonist mode; in the data active means activation above about 80%; inconclusive means between about 30% and that limit; further: 0% is about no effect
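Cells expressing TRPV1 were dye-loaded with Fluo-8 and read kinetically: 10 s baseline, 3 min after compound (agonist portion), then 2 min after EC20 capsaicin (allosteric enhancer portion). Calcium-bound dye fluorescence at 480/520 nm.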
MLL CXXC FP-Fl – qHTS Fluorescence Polarization (FP) Assay for Inhibitors of MLL CXXC domain - DNA interaction: Fluorescein FP | Potency, µM (top dose mostly 345 µM), for the others: at the highest dose activity change, negative = inhibition, usual class: inhibitors | shares compounds with CXXC DNA block | AID 624160, 2012 | MLL CXXC-DNA binding, fluorescein FP | 200 tested, 70% active; further: potency means the concentration at half of the fitted maximal effect; nearly all actives have a fitted effect of over 80% in size
MLL CXXC TxRed – qHTS Fluorescence Polarization (FP) Assay for Inhibitors of MLL CXXC domain - DNA interaction: Texas Red FP; shares compounds with CXXC DNA block; MLL CXXC-DNA binding, Texas Red fluorescence polarization; Potency, µM (series often up to 345 µM), for inactives: at the highest dose activity change, negative = inhibition, most hits filed as inhibitors; 200 tested, 40% active; AID 624161, 2012; further: potency means the concentration at half of the fitted maximal effect; on the % scale 0 is the no-effect control and ±100 the full control effect; nearly all actives have a fitted effect of over 75% in size
MLL CXXC HTRF – qHTS Fluorescence Polarization (FP) Assay for Inhibitors of MLL CXXC domain - DNA interaction: HTRF Assay; shares compounds with CXXC DNA block; MLL CXXC-DNA binding, HTRF, biochemical; Potency, µM (top dose mostly 172 µM), inactives show at the highest dose activity change, negative = inhibition, hits mostly inhibitors; 210 tested, 30% active; further: on the % scale 0 is the no-effect control and ±100 the full control effect; nearly all actives have a fitted effect of over 80% in size
* = called active by the depositor; ? = inconclusive; nt = no result shown; [ ] = another dose, or the depositor's remark. Unless noted, the call rests on the fitted dose curve; in most records, active means well fitted inhibition curve with a large enough effect; inconclusive means small, poorly fitted or top-dose-only effect; inactive means no such curve, though single readings can be large or run the other way.

SMILES	Menin-MLL TR inh	TRPV1 PAM	Menin MLL FP FL	CXXC DNA block	TRPV1 agonist	MLL CXXC FP-Fl	MLL CXXC TxRed	MLL CXXC HTRF
Cc1[nH][nH]c(=O)c1C(c1ccc(-c2ccc(C(=O)O)cc2)o1)c1c(C)[nH][nH]c1=O	-24.4%	-6.8	1.8	?	-3.0	-6.5%	8.6%	?
CC(=O)Nc1ccc2cc3ccc(NC(C)=O)cc3nc2c1	nt	-9.7	?	39.8µM*	0.9	113µM*	?	-12.3%
NS(=O)(=O)c1ccc(NC(=O)c2c(F)cccc2Cl)cc1	nt	1.9	1.7	-1.9%	0.5	nt	nt	nt
Cc1nc2ccccc2c(=O)n1Cc1ccco1	nt	-1.7	0.4	22.0%	-0.2	nt	nt	nt
N#C/C(=C\c1cccs1)C(=O)c1ccccc1Cl	nt	-11.5	6.1	22.4µM*	18.0	17.9µM*	71.1µM*	?
O=C1/C(=C\c2cccnc2)CCc2ccccc21	-5.4%	-8.6	4.5	?	12.2	?	-14.9%	28.1%
CC#CCN1c2ccccc2[C@]23C[C@@H](C(=O)OC)N(S(=O)(=O)c4ccc(Br)cc4)C2=NC(C(=O)OC)=C(C(=O)OC)[C@H]13	-2.7%[11.7 µM]	nt	-2.1[11.7 µM]	nt	nt	nt	nt	nt
O=C(O)C1=CC(=C(c2ccc(O)c(C(=O)O)c2)c2ccc(O)c(C(=O)O)c2)C=CC1=O	96.4%	9.3	7.0	10µM*	-1.2	12.6µM*	17.9µM*	2.43µM*
COc1ccc(/C=N/Nc2nc(-c3cccnc3)nc3ccccc23)cc1OC	nt	1.4	1.6	39.1%	3.7	nt	nt	nt
CC1=NN(c2ccc(Br)cc2)C(=O)/C1=C/c1ccc(-c2ccccc2C(=O)O)o1	?	9.1	1.9	?	-4.7	113µM*	89.5µM*	50.5%
N#CC1(C#N)C(c2ccccc2)OC23CCCCCC2C1(C#N)C(=N)O3 (configuration not stated)	-0.1%	1.3	-16.0	50.1µM*	-1.6	50.3µM*	?	11.3%
CC(C)C[C@@H](NC(=O)[C@@H](Cc1ccccc1)NC(=O)c1cnccn1)B(O)O	6.9%	nt	4.1	4.0%	nt	nt	nt	nt
CN(C)c1ccc(/C=C2\SC(=S)N(Nc3ncc(C(F)(F)F)cc3Cl)C2=O)cc1	?	24.2	?	3.16µM*	19.6	1.13µM*	113µM*	196.3%
C=C(C)C(=O)OCCOCC	-7.6%	nt	1.0	nt	nt	nt	nt	nt
NS(=O)(=O)c1ccc(NC(=O)c2c(Cl)cccc2Cl)cc1	3.0%	22.4	4.1	?	-3.1	?	?	-7.4%
COc1ccc(-c2nc3c(c4c2C[C@H](c2ccccc2)OC4)CN(S(=O)(=O)c2ccc(C)cc2)CC3)c(C)c1	-9.8%[11.7 µM]	nt	-3.8[11.7 µM]	nt	nt	nt	nt	nt
CC(C)c1nnc(NC(=O)c2nc(S(=O)(=O)Cc3ccc(F)cc3)ncc2Cl)s1	nt	14.0	nt	?	2.5	nt	nt	nt
COC(=O)c1cc(NC(=S)NCc2ccc(Cl)cc2)cc(C(=O)OC)c1	?	-14.7	11.4	4.6%	?	nt	nt	nt
COc1cc(C(=O)NCCCc2nc3ccccc3n2Cc2cc(C)ccc2C)cc(OC)c1OC	-0.6%	13.1	4.2	5.3%	0.9	nt	nt	nt
COc1cccc([C@@H]2Oc3ccc(OC)cc3C[C@H]2OC(=O)NCc2ccco2)c1	-1.6%	nt	1.8	nt	nt	nt	nt	nt
COc1ccc(C2C3C=CCCC3(C)C(=O)N2Cc2ccccc2)cc1Cl (configuration not stated)	-19.1%	nt	-2.3	nt	nt	nt	nt	nt
C[C@@H]1C[C@](C)(C(=O)c2ccco2)C=C1c1ccco1	1.6%	nt	9.5	nt	nt	nt	nt	nt
CCSc1nnc(NC(=O)c2nc(S(=O)(=O)Cc3ccc(F)cc3)ncc2Cl)s1	nt	?	nt	?	0.4	22.5µM*	100µM*	9.68µM*
Cc1nn(C)c(C)c1CN(C)C(=O)C1c2ccccc2Oc2ccccc21	-1.4%	-7.9	-1.4	31.6µM*	10.1	126µM*	?	-1.2%
CCOC(=O)C(C(=O)OCC)c1cc(Br)c2noc3c2c1C(=O)c1ccccc1-3	?	?	?	31.6µM*	3.8	10µM*	40µM*	?
CC(=O)Nc1ccc(C(=O)Nc2ccc(S(=O)(=O)N3CCOCC3)cc2)cc1	16.2%	20.6	-0.1	-0.7%	0.7	nt	nt	nt
O=C(O)CCN1C(=O)/C(=C\c2ccc(-c3nc4ccccc4s3)o2)SC1=S	27.8%	-22.8	?	?	-2.4	71.1µM*	50.3µM*	24.3µM*
CC[C@H](C)[C@H](NC(=O)[C@H](CC(C)C)NC(=O)[C@@H](N)CO)C(=O)NCC(=O)N[C@@H](CCCCN)C(=O)N[C@H](C(=O)O)C(C)C	12.2%	nt	1.4	nt	nt	nt	nt	nt
COc1cccc(/C=C2/C(=O)NN(c3ccc(Br)cc3)C2=O)c1O	?	-3.3	-0.9	?	0.2	100µM*	?	-4.8%
